Experimental findings from PubChem BioAssay (EPA / NIEHS) are described below.

A short description of assay [1]: Tanguay_ZF_120hpf_EYE_legacy: (Legacy) Oregon State University Tanguay Lab 120 Hour Post-fertilization zebrafish Assay for Eye Malformation (AID 2283636).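 Further: binary presence or absence of eye malformation scored by brightfield in 120 hpf larvae.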 The method in brief: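 Binary brightfield scoring of eye defects at 120 hpf after static exposure from 6 hpf of single pronase-dechorionated wild-type embryos (28C, 0.64% DMSO). Non-mortality endpoints omitted where embryos died; fit vs DMSO.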

A short description of assay [2]: Tanguay_ZF_120hpf_SNOU_legacy: (Legacy) Oregon State University Tanguay Lab 120 Hour Post-fertilization zebrafish Assay for Snout Malformation (AID 2283637). Put shortly:
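Binary snout-malformation call at 120 hpf in wild-type 5D embryos, chorion removed by pronase, under static exposure from 6 hpf at 28C (0.64% DMSO). Embryos dying by 24 or 120 hpf excluded.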

The nature of assay [3]: Tanguay_ZF_120hpf_JAW_legacy: (Legacy) Oregon State University Tanguay Lab 120 Hour Post-fertilization zebrafish Assay for Jaw Malformation (AID 2283638).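 On AC50: active means more embryos with jaw malformation than DMSO controls.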 Put shortly: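 Wild-type 5D embryos, chorion removed at 4 hpf, dosed singly from 6 hpf; 28C static, sealed, foil-covered, to 120 hpf. Endpoint: jaw defect yes/no (brightfield); mortality excludes scoring.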
A short description of assay [4]: Tanguay_ZF_120hpf_OTIC_legacy: (Legacy) Oregon State University Tanguay Lab 120 Hour Post-fertilization zebrafish Assay for Otic Vesicle Malformation (AID 2283639). The method in brief: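 Binary scoring of otic vesicle defects at 120 hpf in zebrafish (Tropical 5D) held under static exposure at 28C, sealed and shaded, with final DMSO 0.64%. Embryos dying by 24 or 120 hpf excluded; fitted positively against DMSO.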

A short description of assay [5]: Tanguay_ZF_120hpf_BRAI_legacy: (Legacy) Oregon State University Tanguay Lab 120 Hour Post-fertilization zebrafish Assay for Brain Malformation (AID 2283641). The method in brief: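 Static exposure of staged wild-type embryos until 120 hpf, kept at 28C with light excluded and final DMSO of 0.64% (vol/vol). Presence or absence of brain malformation was noted under brightfield; mortality precluded scoring.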

A short description of assay [6]: Tanguay_ZF_120hpf_SOMI_legacy: (Legacy) Oregon State University Tanguay Lab 120 Hour Post-fertilization zebrafish Assay for Somite Malformation (AID 2283647). Put shortly: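 Somitogenesis defects are recorded as binary calls in whole larvae at 120 hpf after continuous static chemical exposure starting at 6 hpf in dechorionated 5D embryos. DMSO serves as negative control and baseline.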

Assay [7] can be described thus: Tanguay_ZF_120hpf_PFIN_legacy: (Legacy) Oregon State University Tanguay Lab 120 Hour Post-fertilization zebrafish Assay for Pectoral Fin Malformation (AID 2283648).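 Further: each larva judged yes or no for fin defect by brightfield with dead larvae skipped.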 The method in brief:
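Pectoral fin malformation was recorded as a binary endpoint at 120 hpf in wild-type Tropical 5D larvae, which had been dechorionated and exposed statically from 6 hpf at 28C in 0.64% DMSO. Dead embryos were excluded.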

The nature of assay [8]: Tanguay_ZF_120hpf_CFIN_legacy: (Legacy) Oregon State University Tanguay Lab 120 Hour Post-fertilization zebrafish Assay for Caudal Fin Malformation (AID 2283649). The method in brief: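 Single dechorionated 5D wild-type embryos are dosed at 6 hpf (final DMSO 0.64%) and held statically at 28C. Caudal fin malformation is recorded as present or absent at 120 hpf under brightfield, excluding dead embryos.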

Assay [9] is described as follows: Tanguay_ZF_120hpf_PIG_legacy: (Legacy) Oregon State University Tanguay Lab 120 Hour Post-fertilization zebrafish Assay for Pigmentation Malformation (AID 2283650). Put shortly:
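Pigment malformation recorded as a binary call at 120 hpf in zebrafish (Tropical 5D) exposed singly from 6 hpf after pronase dechorionation. Static, sealed, 28C exposure, 0.64% DMSO; mortality excludes scoring; positive-direction fit against DMSO.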

Assay [10] is described as follows: Tanguay_ZF_120hpf_SWIM_legacy: (Legacy) Oregon State University Tanguay Lab 120 Hour Post-fertilization zebrafish Assay for Swim Bladder Malformation (AID 2283654).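 Further: swim bladder malformation in each larva scored yes or no under brightfield.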 The method in brief:
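Scoring is binary for swim bladder defects at 120 hpf, by brightfield inspection of zebrafish larvae. Embryos were exposed singly from 6 hpf after pronase dechorionation, at 28C with 0.64% DMSO; mortality excluded scoring.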

Assay [11] can be described thus: Tanguay_ZF_120hpf_TRUN_legacy: (Legacy) Oregon State University Tanguay Lab 120 Hour Post-fertilization zebrafish Assay for Truncated Body (AID 2283655). The method in brief: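 Single dechorionated zebrafish embryos received test chemical from 6 hpf in 0.64% DMSO, kept at 28C. At 120 hpf, brightfield inspection noted any truncated body.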
A short description of assay [12]: Tanguay_ZF_120hpf_NC_legacy: (Legacy) Oregon State University Tanguay Lab 120 Hour Post-fertilization zebrafish Assay for Notochord and Tail Malformation (AID 2283656). The method in brief: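 Binary scoring of notochord distortion by brightfield microscopy; embryos dying were not scored. Wild-type Tropical 5D embryos, chorion removed, exposed singly and statically from 6 to 120 hpf, 28C, sealed, 0.64% DMSO.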

For assay [13], the system named is Thyroperoxidase (TPO), gene 54314. Nature of the assay: CCTE_Simmons_AUR_rTPO: CCTE's Amplex UltraRed Assay for Thyroperoxidase (TPO) Inhibition, Simmons Lab (AID 2283662).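 Further: potency for loss of signal meaning inhibition of peroxidase activity.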 The method in brief:
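Cell-free peroxidase activity assay using rat thyroid gland microsomes with excess H2O2 (300 uM) and 25 uM Amplex UltraRed. Compounds tested from 5 nM to 87.5 uM; fluorescence measured after 30 min at 37C, analysed relative to DMSO baseline.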

Assay [14] in a line: CCTE_Simmons_CellTiterGLO_HEK293T: Viability Assessment in CCTE's Assays for Thyroperoxidase (TPO) Inhibition, Simmons Lab (AID 2283665).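 On AC50: cells exposed to compound for 24 h before readout; actives reduce ATP signal below DMSO vehicle meaning cytotoxicity.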 Put shortly:
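Luciferase-coupled ATP content after 24 h exposure gives viability; 8-point series from 5 nM to 87.5 uM final in 0.5% DMSO. Human HEK293T cells, 1% FBS medium, three biological replicates, dichlone positive control.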
Background: Cellular ATP, detected with luciferase, serves as a proxy for viable cell number.

Assay [15] is described as follows: Tanguay_ZF_120hpf_CIRC_legacy: (Legacy) Oregon State University Tanguay Lab 120 Hour Post-fertilization zebrafish Assay for Circulatory Malformation (AID 2283651). Put shortly: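 Binary circulatory malformation call at 120 hpf by brightfield imaging of zebrafish larvae; chorion removed at 4 hpf, static exposure from 6 hpf in sealed dark plates at 28C, final DMSO 0.64%; non-mortality endpoints skipped if embryo died.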

Assay [16] is described as follows: Tanguay_ZF_120hpf_TR_legacy: (Legacy) Oregon State University Tanguay Lab 120 Hour Post-fertilization zebrafish Assay for Touch Response (AID 2283667). Put shortly: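 Binary touch-response endpoint in larvae at 120 hpf after static waterborne exposure from embryo stage (28°C, 0.64% DMSO vehicle, 5 uM trimethyltin chloride as positive control); embryos dead at 24 or 120 hpf excluded; fitted as gain versus DMSO.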

Read-out in assay [17]: kallikrein-3 (KLK3), KLK3 (gene 354)
The assay can be described thus: LTEA_HepaRG_KLK3: Life Technologies and Expression Analysis (LTEA) Assay for kallikrein-3 (KLK3) using HepaRG (AID 2283652; active means hit-call score of the fitted dose curve at least 0.9, where 1 is the maximum; inactive means score below 0.9). Particulars: mRNA level, 48 h; actives raise or lower the signal. The method in brief:
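KLK3 transcript levels were measured by TaqMan qRT-PCR with normalisation to three housekeeping genes. HepaRG cultures received chemicals for 48 h at up to 100 uM (half-log, 8 points, 0.5% DMSO vehicle), fitted in both directions against DMSO.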

Read-out in assay [18]: solute carrier (SLC10A1), SLC10A1 (gene 6554)
The assay can be described thus: LTEA_HepaRG_SLC10A1: Life Technologies and Expression Analysis (LTEA) Assay for solute carrier (SLC10A1) using HepaRG (AID 2283657; active means hit-call score of the fitted dose curve at least 0.9, where 1 is the maximum; inactive means score below 0.9). Particulars: mRNA level, 48 h; actives raise or lower the signal. Put shortly:
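SLC10A1 transcript measured by TaqMan qRT-PCR, housekeeping-normalised, after 48 h chemical treatment of human HepaRG cells. Eight concentrations (half-log, max 100 uM, 0.5% DMSO vehicle) in duplicate; fitted bidirectionally against DMSO baseline.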

Read-out in assay [19]: matrix metalloproteinase-1 (MMP1), MMP1 (gene 4312)
The assay can be described thus: LTEA_HepaRG_MMP1: Life Technologies and Expression Analysis (LTEA) Assay for matrix metalloproteinase-1 (MMP1) using HepaRG (AID 2283658; active means hit-call score of the fitted dose curve at least 0.9, where 1 is the maximum; inactive means score below 0.9). Particulars: mRNA level, 48 h; actives raise or lower the signal. Put shortly:
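In this screen, human liver HepaRG cultures receive each chemical in duplicate for 48 h (top 100 uM, 0.5% DMSO). MMP1 expression is then quantified by TaqMan qRT-PCR with ACTB/GAPDH/POLR2A normalization.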

Records with an inconclusive call do not appear. The source made the active and inactive calls. How the source made its calls, unless noted: active means hit-call score of the fitted dose curve at least 0.9, where 1 is the maximum; inconclusive means response in the unintended direction; inactive means score below 0.9.

Broadly, the AC50 is the concentration at which the activity in the assay is half-maximal. In the case of `COC(=O)Nc1nc2ccccc2[nH]1`, the results for the concentration at half-maximal activity (AC50) in assay [1], in assay [13] and in assay [14] were 46.4 µM (active), 24.5 µM (active) and 1.41 µM (active), respectively. Moreover, the compound was called inactive in assay [2], in [3], in [4], in assay [5], in assay [6] and in [7]. In addition, the compound was classed as inactive in assay [8], in assay [9], in assay [10], in assay [11] and in [12].

On to `CNC(=O)Oc1cccc2c1OC(C)(C)C2`, for which the compound was called inactive in assay [1], in [4], in assay [5], in assay [6], in [7] and in assay [8]. The compound was called inactive in [9], in assay [15], in [10], in assay [12] and in assay [16]. Besides, the AC50 in assay [2] was 43.9 µM (active); in assay [3], 36 µM (active); in assay [11] it was 12.6 µM (active).

For the compound `CC(C)(O)c1cnn2c(-c3ccc(F)c(-c4c(F)cccc4C#N)c3)cnc2n1`, the outcome in [1], in assay [2], in [3], in assay [4], in [5] and in assay [6] was inactive. Moreover, the result in assay [7], in assay [8], in assay [9], in assay [10] and in assay [11] was inactive.

Consider `O=C1CCCO1`, for which the compound was called inactive in [1], in [2], in assay [3], in assay [4], in assay [6] and in assay [7]. Besides, the result in assay [8], in [9], in assay [15], in assay [10], in assay [11] and in [16] was inactive.

`OCCCBr`: the outcome in assay [1], in assay [2], in assay [3], in assay [4], in assay [5] and in assay [6] was inactive. Besides, the compound was called inactive in assay [7], in assay [8], in assay [10], in [11], in assay [12] and in assay [16].

For the compound `Cc1cccc(N)c1N`, the compound was classed as inactive in assay [1], in assay [2], in [3], in assay [4], in assay [5] and in [6]. Moreover, the compound was classed as inactive in [7], in assay [8], in assay [9], in assay [10], in assay [11] and in [12]. For the same compound, the AC50 was 2.35 µM (active) in assay [13] and 4.54 µM (active) in assay [14].

As for `Nc1ccc(Cc2ccc(N)cc2)cc1`, the compound was classed as inactive in assay [1], in assay [2], in [3], in assay [4], in assay [6] and in [7]. The result in assay [8], in assay [9], in assay [10], in assay [12], in [14] and in assay [16] was inactive. For the same compound, the concentration at half-maximal activity (AC50) in [13] was 0.0776 µM (active).

Consider `CN(C)C(=O)Nc1ccc(Cl)cc1`, for which the outcome in assay [1], in [2], in [3], in assay [4], in assay [5] and in assay [6] was inactive. Further, the call in [7], in [8], in assay [9], in assay [17], in assay [10] and in assay [11] was inactive. For the same compound, the compound was called inactive in assay [12], in [18], in [19], in assay [14] and in [16]. Further, in assay [13], the AC50 is 21.7 µM (active).

Regarding `CC(C)N(Cc1ccccc1)C(=O)C(C)(C)C`, the outcome in assay [1], in assay [2], in [3], in assay [4], in [5] and in assay [6] was inactive. The compound was called inactive in [7], in [8], in assay [10], in assay [11], in assay [12] and in [16].
